PubChem BioAssay

Columns and labels:
[1] = biological target: Tumor necrosis factor receptor superfamily member 10B (Homo sapiens) (UniProt O14763); assay: viability loss of caspase-8 NB7 cells with TRAIL – with/without TRAIL, luminescence panel, confirmation (AID 651596); settings: NB7 neuroblastoma + caspase-8, TRAIL sensitization, NB7 Caspase-8, with TRAIL, mean of runs, at 10 µM, stronger effect = higher value
[2] = as above; settings: NB7 neuroblastoma + caspase-8, without TRAIL, NB7 Caspase-8, without TRAIL, mean of runs, at 10 µM

Sequence of Tumor necrosis factor receptor superfamily member 10B (Homo sapiens) (O14763 whole entry, looked up): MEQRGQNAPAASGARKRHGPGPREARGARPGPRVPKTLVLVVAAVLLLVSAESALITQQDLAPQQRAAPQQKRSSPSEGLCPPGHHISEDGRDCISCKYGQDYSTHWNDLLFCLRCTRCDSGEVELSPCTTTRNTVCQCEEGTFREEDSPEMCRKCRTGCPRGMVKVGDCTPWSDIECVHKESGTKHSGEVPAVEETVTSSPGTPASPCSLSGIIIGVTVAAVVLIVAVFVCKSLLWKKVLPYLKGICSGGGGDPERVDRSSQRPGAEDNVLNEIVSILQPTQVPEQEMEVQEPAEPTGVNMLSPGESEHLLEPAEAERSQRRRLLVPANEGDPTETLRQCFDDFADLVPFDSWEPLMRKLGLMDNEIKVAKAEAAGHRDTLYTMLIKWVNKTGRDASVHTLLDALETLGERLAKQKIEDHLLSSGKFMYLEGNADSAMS

| Structure (SMILES) | activity [1] [%] | activity [2] [%] |
| --- | --- | --- |
| CCOc1ccc(-c2c(C#N)c(N)nc3c2c(=O)n(C)c(=O)n3C)cc1OC | -4.4 | -21.2 |
| NC(=O)c1ccsc1NC(=O)c1ccc(N2CCCC2=O)cc1 | 87.3 | 85.7 |
| CCC(C(=O)O/N=C(\N)c1ccccc1)c1ccccc1 (centres undefined) | 81.9 | 81.6 |
| O=C(COc1ccc2ccccc2c1)Nc1nccs1 | 58 | 55.8 |
| COc1cccc(-c2noc(-c3ccc4c(c3)OCO4)n2)c1 | 65.7 | 62.5 |
| Cc1ccc(CS(=O)(=O)c2ncc(Cl)c(C(=O)Nc3ccc(OC(F)F)cc3)n2)cc1 | 5.62 | -6.55 |
| O=C(Nc1nc2ccccc2[nH]1)c1ccc(Cl)cc1 | 94.4 | 94.1 |
| O=C(Nc1ccc2c(c1)OCO2)c1ccc(Cl)cc1Cl | 72.1 | 67.6 |
| Cc1ccccc1Nc1nc(N)nc(CCl)n1 | 98.5 | 96.2 |
| NC(Cc1ccccc1)c1csc(NC(=O)Nc2ccccc2Oc2ccccc2)n1 (centres undefined) | 61.5 | 78.7 |
| Cn1cc(S(=O)(=O)CC(=O)N2CCCc3ccccc32)c2ccccc21 | 1.93 | -0.4 |
| c1ccc(-c2ccc(-c3cn4c(n3)CCC4)cc2)cc1 | 62.8 | 67.6 |
| COc1ccc(C(=O)Nc2cccc(OC)c2)cc1 | 56.9 | 53.9 |
| N#Cc1ccccc1N/C=C/C(=O)c1ccc(Cl)cc1 | 48.7 | 53.1 |
| O=C(N/N=C/c1cc(O)ccc1[N+](=O)[O-])c1ccc2c(c1)OCCO2 | 91 | 87.7 |
| COc1ccc(/C=N/Nc2cc(OC)ncn2)cc1 | 53.9 | 40.8 |
| O=C(Nc1cc(S(=O)(=O)N2CCOCC2)ccc1N1CCOCC1)c1ccc([N+](=O)[O-])s1 | 39.1 | 41.4 |
